Compound activity from PubChem.
FMDV inh – High Throughput Screening for Foot and Mouth Disease Virus Antivirals | FMDV antiviral cell-based qHTS | Potency, µM (top dose mostly 57.9 µM), for the others: at the highest dose activity change, negative = inhibition, usual class: inhibitors | 410,000 compounds, 1.2% hits | AID 1159524, 2015; calls by dose curve; tested in HEK293T cells; note: read-out not given here; potency is the fitted concentration of half-maximal effect; nearly all actives have a fitted effect of over 45% in size
HCMV antiviral – qHTS Assay for inhibitors of the human cytomegalovirus (HCMV); HFF cells, HCMV-luciferase reporter, 72 h; stronger effect = lower value; activity change, negative = inhibition, % at 57.5 µM; 410,000 compounds, 4.5% hits; AID 1259415, 2018; in the data active = activity change below about -60%; inconclusive = no clear call, values can overlap the other calls; inactive = above about -39%
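Screen run at 2 compound doses on HFFs infected with reporter HCMV, MOI 1 PFU/cell. Luciferase activity from cell lysates at 72 h post infection gave inhibition relative to buffer-only and Salinomycin wells.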
LASV entry inh – qHTS for Inhibitors of binding or entry into cells for Lassa Virus. Lassa virus pseudotype entry inhibition, cell reporter. Potency, µM (top dose mostly 37.9 µM), for the others: at the highest dose activity change, negative = inhibition, most hits filed as inhibitors. 300,000 compounds, 1.2% hits; calls by dose curve; tested in HEK293 cells; note: potency is the fitted concentration of half-maximal effect; nearly all actives have a fitted effect of over 50% in size
HCV inh – qHTS Assay for Inhibitors of Hepatitis C Virus (HCV); Potency, µM (series often up to 41.8 µM), for the others: at the highest dose activity change, negative = inhibition, usual class: inhibitors; 340,000 compounds, 3.4% hits; Huh7.5.1 HCVcc-Cre infection, luciferase reporter, 44 h; active = well fitted inhibition curve with a large enough effect; inconclusive = small, poorly fitted or top-dose-only effect, or another doubt; inactive = no such curve, though single readings can be large or run the other way; note: potency is the fitted concentration of half-maximal effect
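Infectious HCVcc-Cre (~0.5 moi) was added to cells just after compound, with cells seeded 4 h earlier at 1,000 per well. Luciferase activity after 44 h culture reported infection; substrate was incubated 15 min at room temperature before reading.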
MARV entry inh – qHTS for inhibitors of binding or entry into cells for Marburg Virus | AID 540276, 2011 | Potency, µM (series often up to 37.8 µM), without a hit: top-dose activity change, negative = inhibition, hits mostly inhibitors | 300,000 compounds, 1.8% hits | Marburg virus pseudotyped entry inhibition, cell reporter; calls by dose curve; tested in HEK293 cells; note: potency is the fitted concentration of half-maximal effect
Active calls of the source: *; ? = inconclusive; / = not tested or not shown; [ ] = remark or other dose. The list is not random: actives were taken first. Their share in the collection is about 7.9%. % is set by controls: 0 for no effect and ±100 for the full control effect.

SMILES | FMDV inh | HCMV antiviral | LASV entry inh | HCV inh | MARV entry inh
O=C(c1ccco1)N1CCC2(CC1)CCN(c1ccccn1)CC2 | -27.4% | / | / | / | /
O=C(Nc1ccc(Cl)cc1)N1CCC(c2nc(-c3cccs3)no2)CC1 | 0.0% | 13.8 | -2.3% | ? | -5.1%
CCN(CC)C(=O)c1cnn(-c2ccc(F)cc2)c1-n1cccc1 | -15.8% | -4.5 | 1.4%[46.1 µM] | / | /
COC(=O)c1ccc(/C=N/NC(=O)c2ccc3nc[nH]c3c2)cc1 | 6.3% | ? | / | 8.0% | /
COc1ccccc1NS(=O)(=O)c1ccc(C)c(NC(=O)c2ccc(S(=O)(=O)N3CCCCCC3)cc2)c1 | -24.6% | -69.3* | -12.9% | 7.94µM* | ?
Cc1ccc(N2C(=O)[C@@H]3CSC(c4ccc(Cl)cc4)N3C2=O)cc1 (stereo partly drawn) | -7.1% | -9.1 | 10.6%[46.1 µM] | / | 16.4%[46.1 µM]
CCCNC(=O)N(C)C[C@H]1Oc2ncc(C#CCc3ccccc3)cc2C(=O)N([C@H](C)CO)C[C@H]1C | ? | 14.7 | / | / | /
COC(=O)c1ccc(Cl)c(NC(=O)Cc2ccccc2[N+](=O)[O-])c1 | -2.2% | -71.7* | -13.3% | 13.9% | -20.1%
CC1=CC(=O)C(C(C)C)=C/C1=N/OS(=O)(=O)c1ccccc1 | 25.1µM* | -88.5* | / | 6.31µM* | /
O=C(c1ccccc1)N1CCN(CC(O)COc2cccc3ccccc23)CC1 (stereo not drawn) | -3.3% | -3.9 | / | 14.8% | /
CSc1cccc(Nc2cc(C(=O)NCCCN(Cc3ccccc3)C(C)C)c3ccccc3n2)c1 | ? | -103.8* | ? | / | /
Cc1ccc(/C=C/C(=O)Nc2ccccc2C(N)=O)cc1 | -18.7% | 68.9 | ? | -1.3% | 13µM*
CC(=O)c1ccc(Nc2ccc(-c3ccccc3F)nn2)cc1 | 13.0% | 39.2 | ? | -17.0% | ?
Cc1cc(C)cc(C(=O)N(Cc2nc(-c3ccc(Cl)cc3)no2)C(C)C)c1 | -16.4% | -7.1 | ? | / | -0.1%[46.1 µM]
O=C(NCC(c1ccco1)N1CCc2ccccc2C1)c1cccc(Br)c1 (stereo not drawn) | ? | -22.7 | -18.0% | 12.0% | 3.8%
CCOC(=O)[C@H]1[C@H]2COc3ccc(OC)cc3[C@@H]2N2C(=O)c3cc(C)ccc3NC(=O)[C@@]12C | -11.9% | -61.5* | / | -17.4% | /
OC(CNc1ncnc2sccc12)c1ccccc1 (stereo not drawn) | 1.9% | ? | ? | 3.16µM* | ?
CCOc1ccccc1NC(=O)c1ccoc1C | 2.4% | 7.1 | 11.9% | 6.31µM* | 9.5%
O=P(Oc1ccccc1)(Oc1ccccc1)N1CCN(c2ccc(F)cc2)CC1 | -25.2% | 9.8 | ? | -25.2% | 10µM*
CC(=O)ON=C1C=CC(=C(C#N)c2ccccc2)C=C1 | ? | -101.2* | / | / | /
C=C1CC2(OC1=O)c1ccccc1CCc1ccccc12 | 22.4µM* | -97.4* | 20µM* | ? | ?
COC(=O)c1ccc([C@H]2/C(=C(\O)c3ccc(OC)cc3)C(=O)C(=O)N2c2cc(C)on2)cc1 | / | / | / | / | -24.3%[46.1 µM]
COc1ccc(C(=O)/C=C/c2cn(CC(O)CN3CCN(C)CC3)c3ccccc23)cc1OC (stereo not drawn) | -5.0% | -78.2* | -24.8% | -75.4% | ?
O=C(CCl)N1CCN(C(=O)C2COc3ccccc3O2)CC1 (stereo not drawn) | ? | -7.5 | ? | ? | ?
CC1CCc2cc(F)cc3c(=O)c(C(=O)O)cn1c23 (stereo not drawn) | -11.8% | -71.0* | 10.1% | 1.8%[8.37 µM] | 2.9%
SMILES | FMDV inh | HCMV antiviral | LASV entry inh | HCV inh | MARV entry inh
NC(=O)c1c(NC(=O)CS(=O)(=O)c2ccc(Cl)cc2)sc2c1CCCCC2 | 9.0% | 0.0 | 0.4%[46.1 µM] | / | /
O=C(O)c1ccc(Nc2nc3ccc(Cl)cc3[nH]2)cc1 | -14.0% | 7.7 | / | 2.82µM* | /
OC1(c2ccc(Cl)cc2)CCN(Cc2cn[nH]c2-c2ccc(F)cc2)CC1 | -17.6% | -77.7* | 1.0%[46.1 µM] | 8.91µM* | ?
NC(=O)c1ccccc1NC(=O)Nc1ccc(F)c(Cl)c1 | 51.4% | -3.1 | 4.8% | -17.3% | ?
COc1ccc(C(=O)/C(C#N)=N/Nc2cccc([N+](=O)[O-])c2)cc1 | ? | -98.3* | 10.3µM* | 11.2µM* | 14.6µM*
CCOc1ccc(OCC(=O)Nc2cccc(S(=O)(=O)NC3=NCCC3)c2)cc1 | 14.9% | 1.1 | ? | -18.8% | ?
Cc1cc(C(=O)CSc2ccc(F)cc2)cc(C)c1O | 42.6% | 3.6 | 19.9% | ? | 4.8%[46.1 µM]
CN(c1cccc(Cl)c1)S(=O)(=O)c1cccc(C(=O)Nc2nc3ccccc3[nH]2)c1 | 12.6µM* | -99.4* | ? | ? | 22.4µM*
Fc1ccccc1Nc1c2c(nc3ccccc13)CCC2 | ? | ? | -25.5%[46.1 µM] | / | ?
COc1cc2[nH]c(=O)n(CCCC(=O)NCCc3ccccc3)c(=O)c2cc1OC | -7.3% | 7.5 | 1.41µM* | ? | ?
CCn1c(SCC(=O)N/N=C/c2c[nH]c3ccccc23)nnc1-c1ccc(C(C)(C)C)cc1 | ? | -74.6* | 4.47µM* | ? | ?
Cc1cc(C)n(C(=O)/C(C#N)=N/Nc2cc(Cl)cc(Cl)c2)n1 | ? | / | / | 10µM* | /
O=C(c1cccc(F)c1F)N1CCOc2ccc(CN3CCC(Oc4cccnc4)CC3)cc2C1 | -18.8% | / | / | / | /
CCOc1ccc(N(CC(=O)Nc2ccc3c(c2)OCO3)S(=O)(=O)c2ccccc2)cc1 | 58.5% | -23.2 | 6.3%[46.1 µM] | / | /
CC1CCN(S(=O)(=O)c2ccc(NC(=O)c3ccccc3F)cc2)CC1 | -27.4% | -61.9* | / | ? | -25.9%[46.1 µM]
O=C(/C=C/c1ccc2c(c1)OCO2)NCc1ccco1 | 21.4% | 1.0 | 10µM* | -5.4% | -1.5%
COCc1c(C(=O)N/N=C(/C)c2ccc(OCc3ccccc3)cc2)nnn1-c1nonc1N | 20.1% | 36.8 | -24.4%[46.1 µM] | 21.5% | ?
CCOC(=O)C(C)Sc1nnc2ccc3ccccc3n12 (stereo not drawn) | 36.7% | -86.0* | 1.5%[46.1 µM] | / | 8.4%[46.1 µM]
CCN(CC)S(=O)(=O)c1cccc(C(=O)N[C@H](C(=O)Nc2nc3ccc(F)cc3s2)C(C)C)c1 | 4.4% | 150.1 | ? | ? | ?
COCCN1C(=O)NC(c2cccc(F)c2)C(C(C)=O)=C1C (stereo not drawn) | / | / | / | / | -6.0%[14.2 µM]
CCc1ccc(NC(=O)c2ccc3[nH]c(C)c(C)c3c2)cc1 | -21.0% | 0.0 | -1.4%[46.1 µM] | / | /
CCOc1ccc(OCC)c(S(=O)(=O)NCCOC23CC4CC(CC(C4)C2)C3)c1 | -22.6% | -73.4* | ? | 10µM* | ?
COCc1c(C(=O)N2CCC(N3CCCCC3)CC2)cnn1-c1ncc(C)c(-c2cccs2)n1 | -13.5% | / | / | / | /
COCC(=O)N1CCC2(CCCN(c3ccccn3)C2)CC1 | -11.6% | / | / | / | /
COc1cc(CN2CCc3ccccc3C2)ccc1O | 31.6µM* | -99.6* | / | ? | /
CCOc1ccc(N(C)S(=O)(=O)c2ccc(C)c(C(=O)N3CCN(Cc4ccc5c(c4)OCO5)CC3)c2)cc1 | 22.4µM* | -23.5 | ? | ? | -0.6%
Cc1ccc2c(c1)/C(=N/OS(=O)(=O)c1ccccc1)CCS2 | -3.3% | 43.1 | 14.3% | -0.7% | 5.2%
